The results in this text go back to PubChem BioAssay (NCI).

The panel holds about 83,000 compounds, 20% with a hit somewhere; the sample as a whole holds those more often.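 Method: cells in 96-well plates; compound added at one concentration; 48 h incubation; percent growth measured; values under 10 scored active.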 Activity calls are given as the source filed them.

The assay deals with SK-OV-3 ovarian. Nature of the assay: NCI-60 one-dose screen, 48 h (100 = growth as untreated, 0 = no growth, -100 = all killed). Particulars: 10 µM unless noted.
As for `N#C/C(C(=O)c1ccccc1)=C1/C(=O)Nc2ccc(F)cc21`, the growth is 84.5% (inactive).
With `C=C(C)[C@@H]1CC[C@]2(C(=O)NCCCN)CC[C@]3(C)[C@H](CC[C@@H]4[C@@]5(C)CC[C@H](O)C(C)(C)[C@@H]5CC[C@]43C)[C@@H]12`, the growth is -27.2% [100 µM] (active).
To `O=C1/C(=C\c2cn(CC(O)CN3CCCCC3)c3ccccc23)c2ccccc2N1c1c(Cl)cccc1Cl` (stereo not drawn) belongs -99.7% (active); to `COc1ccc(OC)c([N+](=O)[O-])c1C(=O)CNC(C)=O`, 105% (inactive).
To `Nc1cccc2c1C(=O)c1cccc(NC(=O)c3ccccc3)c1C2=O` belongs 20.4% (inactive).
The figure for `CCNc1cc2c(cc1Br)-c1ccccc1C2=O` is 90.4% (inactive); for `CCOc1cccc2c(NC(C)CCCN(CC)CC)c(C)cnc12` (stereo not drawn) it is 95.8% (inactive).
Turning to `COc1cc(/C=C/C(=O)/C=C/c2ccc(-n3ccnc3C)cc2)ccc1O`, the growth is 86.1% (inactive).
With `COc1cc(-c2nc(SCCC(C)C)nc(Nc3ccccc3)c2C#N)cc(OC)c1OC`, the growth was 107% (inactive).
To `CN(C)C(=S)Sc1ccc([N+](=O)[O-])cc1[N+](=O)[O-]` belongs 93.1% (inactive); to `Nc1ccc(Cl)c([N+](=O)[O-])c1`, 108% (inactive).
To `CCCCCCCCCCCCNC(=S)N/N=C/c1ccccc1O` belongs 102% (inactive); to `CC1(C)CC[C@]2(C(=O)OC(=O)[C@]34CCC(C)(C)C[C@@H]3C3=CC[C@@H]5[C@@]6(C)CCC(=O)C(C)(C)[C@@H]6CC[C@@]5(C)[C@]3(C)CC4)CC[C@]3(C)C(=CC[C@@H]4[C@@]5(C)CCC(=O)C(C)(C)[C@@H]5CC[C@]43C)[C@H]2C1`, 72.9% [100 µM] (inactive).
